High-throughput results from PubChem BioAssay.
mHTT CaM bind: disrupts binding of mutant huntingtin to calmodulin. P42858. AlphaScreen His-mHTT/GST-CaM binding, luminescence. inhibition, % at 15 µM. 3.6% of 190,000 active;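 further: 0% = both proteins with DMSO and 100% = one protein alone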
Pf apPOL block: Pf-apPOL DNA polymerase inhibition; Recombinant Pf-apPOL, molecular beacon fluorescence, 1.5 h; inhibition, % at 10 µM; 0.25% of 210,000 active; AID 1794808
Starred values were filed as active, the others as inactive; / = not tested or not shown; + = active, no number. The full list was thinned out, with hits kept by preference. No stated cut-off is given here; in the data, active means inhibition above about 50%; inactive means the rest.

SMILES	mHTT CaM bind	Pf apPOL block
CC(=O)N1CCCc2cc(CNC(=O)c3cc(F)cc(F)c3)ccc21	-6	2
CC(C)c1ccc(N2CC(C(=O)NCc3ccccn3)CC2=O)cc1 (stereo not drawn)	9	-4
CCc1nc2cccnc2n1-c1ccc(C(=O)N(C)C)cc1	-6	-4
CCSc1ccc(Cc2nnc(NC(=O)c3cccs3)o2)cc1	57*	-221
Cn1nccc1C(=O)N1CCC(CCOc2ccccc2)CC1	6	2
COc1ccc(-c2csc(Nc3ncccc3C)n2)cc1C	26	5
COc1cc(-c2nc3ccccn3c2N=Cc2cn[nH]c2-c2ccc(F)cc2)ccc1O	56*	-4
CC1=NN(C(=S)c2ccc(C)cc2)C(C)(O)C1CC(C)C (stereo not drawn)	76*	/
O=C1NC(c2ccc(-c3ccc(F)cc3)o2)Nc2sc3c(c21)CCCC3 (stereo not drawn)	63*	19
Nc1nonc1/C(=N\O)N1CCN(c2ccc(Cl)cc2[N+](=O)[O-])CC1	+	-8
COc1ccc(OC)c(NC(=O)c2c(NCc3ccncc3)sc3c2CCC(C)C3)c1 (stereo not drawn)	72*	-18
CCn1c(-c2ccccc2)c(C)sc1=Nc1cccc([N+](=O)[O-])c1	57*	3
O=C(CN1C(=O)C2C3CCC(C3)C2C1=O)Nc1ccc(Cl)cc1Cl (stereo not drawn)	-2	-5
CCOc1ncccc1C(=O)Nc1cccc(-c2ccc3nnc(C)n3n2)c1	-6	-4
CC(C)N1C(=O)C(C)(C(=O)NCc2ccc(Br)cc2)Oc2cccnc21 (stereo not drawn)	95*	-7
CC(=O)c1cccc(Nc2ncnc(N)c2[N+](=O)[O-])c1	-18	-5
CC(=O)Nc1ccc(S(=O)(=O)NC2(c3nc(C4CC4)no3)CCCCC2)cc1Cl	-8	0
CCCCC[C@@H](C)N1C[C@@H](COCc2ccccc2)Oc2cc(N3CC[C@H](N(C)C)C3)ccc2S1(=O)=O	100*	-6
O=c1/c(=C/c2ccccc2)sc2n1CN(c1cccc(Br)c1)CN=2	-13	-4
CCc1ccc(-c2nc3cc(N)ccc3o2)cc1	13	-17
COc1ccc(OC)c(/C=C2\N=C(c3ccc(OC)c(OC)c3)OC2=O)c1	18	-3
CCCN1CCc2nc(Nc3ccccc3OC)ncc2C1	1	96*
COc1cc(C(C[N+](=O)[O-])c2c(-c3ccccc3)[nH]c3ccccc23)cc(OC)c1OC (stereo not drawn)	58*	-1
COc1cc(OC)cc(C(=O)N2CCc3c(c(C(=O)NCc4ccccc4)nn3C)C2)c1	75*	-3
O=[N+]([O-])C(=C1NCCN1)/C(Cl)=C(\Cl)Br	1	0
SMILES	mHTT CaM bind	Pf apPOL block
CC(=O)Nc1cccc2c(C(=O)NC(C)c3ccc(C)cc3C)ccnc12 (stereo not drawn)	0	0
O=C1CN(C(=O)CCC2CCCC2)C(c2ccc(F)cc2)c2cc(F)ccc2N1 (stereo not drawn)	15	-5
O=C(NCc1ccccc1)c1ccc(-n2nc(N3CCCC3)ccc2=O)cc1	2	0
NS(=O)(=O)c1ccc2c(c1)C1C=CCC1C(C1CC=CCC1)N2 (stereo not drawn)	95*	-3
CCCCNC(=O)C1C(=O)N=C(C)C([N+](=O)[O-])=C1C (stereo not drawn)	-3	-1
COc1ccc(/C=c2\sc3n(c2=O)CN(c2cc(OC)c(OC)c(OC)c2)CN=3)cc1OC	42	1
COc1ccc(C=CC(=O)Oc2cc(C)[nH]c(=O)c2[N+](=O)[O-])cc1OC	91*	6
Clc1nc(NCCN2CCOCC2)nc(NCc2ccccc2)n1	-6	-1
COc1ccc(Cl)cc1Nc1nc(-c2ccncc2)cs1	-2	-3
CC(=O)Nc1ccccc1NC(=O)c1ccccc1[N+](=O)[O-]	60*	1
CC(=O)c1c(C(C)=O)c(C)n(-c2ccc(N)cc2)c1C	20	-3
O=C(NCc1ccc(Cl)cc1)c1cc(-c2ccccn2)nc2ccccc12	39	-9
CC(=O)Nc1ccc(N2CCN(Cc3ccc(F)cc3)C2=O)nc1	1	-2
CCCCC[C@H](C)N1C[C@H](COCc2ccccc2)Oc2cc(N3CCC[C@@H]3CO)ccc2S1(=O)=O	26	-12
Cc1c(Br)c([N+](=O)[O-])nn1CCCC(=O)NC1CCCCC1	2	-4
COc1ccc(C2C3=C(CCCC3=O)Nc3nc(-c4cccc(Cl)c4)nn32)cc1OC (stereo not drawn)	18	-6
CCNC(=O)N1CCCC(OCc2nc(-c3ccccc3)no2)C1 (stereo not drawn)	-6	-6
COc1cc(/C=C2\NC(=O)NC2=O)cc(Br)c1O	13	-4
Nc1nc(-c2ccc3c(c2)OCO3)cs1	8	1
CCCCC[C@H](C)N1C[C@H](COCc2ccccc2)Oc2cc(N3CCC[C@@H]3COC)ccc2S1(=O)=O	-9	-4
O=C(NCCCn1nc(-c2ccc(Cl)cc2)ccc1=O)C1CCCC1	-9	-25
O=C(c1cccs1)N1CCN(c2ncnc3c2nnn3-c2cccc(F)c2)CC1	-10	-7
Cc1nnc2cc(N3CCN(Cc4csc5c4CCCC5)CC3)cnn12	28	3
O=C(Nc1nc2c(s1)CN(C(=O)c1cnn(-c3ccccc3)n1)CC2)c1ccco1	53*	6
CCOc1cccc(-c2nnc(NC(=O)Nc3ccccc3OC)s2)c1	2	-5
SMILES	mHTT CaM bind	Pf apPOL block
CC(C(=O)N1CCCCCC1)C1CCN(S(=O)(=O)c2cccs2)CC1 (stereo not drawn)	8	0
O=C1CC(c2ccccc2)CC2=C1C(c1ccccc1C(F)(F)F)Nc1ccccc1N2 (stereo not drawn)	19	-4
Cc1ccc2[nH]cc(CCN3CC(C(=O)Nc4cccc(Cl)c4C)CC3=O)c2c1 (stereo not drawn)	56*	-2
CN(C)CCSc1nnc2c(n1)[nH]c1ccccc12	0	5
CC(C)Oc1ccc(C(=O)Nc2c3c(nn2C(C)(C)C)CS(=O)C3)cc1 (stereo not drawn)	2	-40
O=C(NC1CC1)c1cccc(OCC2CCCN(C(=O)Cc3cccc(F)c3)C2)c1 (stereo not drawn)	7	1
NC(Cn1ccc(C(F)(F)F)n1)=NOC(=O)c1cccc(C(F)(F)F)c1	/	-5
COc1ccc(-n2nc(C(=O)Nc3c(F)cccc3F)c3ccccc3c2=O)c(OC)c1	19	1
COc1ccccc1C(=O)N1CCCN(c2cc(-c3ccccc3)[nH]n2)CC1	57*	-2
Cc1ccc(F)c(NC(=O)C2CC(=O)N(c3ccc(C)c(C)c3)C2)c1 (stereo not drawn)	3	-2
COc1nc(Nc2cc(Cl)ccc2OC)nc(OC)n1	-3	2
CCn1c(CCC(=O)NCc2c(C)cc(C)cc2C)nc2c(C)cccc2c1=O	14	-1
CN(CC(=O)Nc1cccc(Cl)c1)S(=O)(=O)c1ccc2[nH]c3c(c2c1)CCCC3	55*	-1
CC[C@@H]1C(c2cccc(C)c2)=NN(c2ccc(Br)cc2)[C@H]1C(=O)N1CCOC1=O	66*	2
O=C1CC(c2ccccc2)CC2=C1C(c1ccc(F)c(Br)c1)Nc1ccccc1N2 (stereo not drawn)	59*	-5
